Source: PubChem BioAssay
Rows were chosen to be rich in hits. Some 6.3% of all compounds tested hit in one or more screens of this group.
A340 absorber = absorbance at 340 nm. compound absorbance at 340 nm, fold over control. 65,000 tested, under 10 active. fold change at 10 µM. AID 708;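 active = at 10 µM dose, initial 340 nm absorbance at least 2 fold that of control wells; inactive = change under 2 fold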;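 also: initial absorbance extrapolated from kinetic A340 decline of NADH oxidation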
DPM-DC inhibit = blocks S. pneumoniae diphosphomevalonate decarboxylase; purified DPM-DC, PK/LDH coupled NADH fluorescence; calls only at 10 µM; 0.49% of 65,000 active;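 active = the 320 compounds with the highest percent inhibition in the single-dose primary screen, excluding strongly autofluorescent ones, cut at about 32% in these data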;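 also: kinetic rate of NADH fluorescence loss reporting ADP formed by the decarboxylase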
Fluor 339 460 = intrinsic fluorescence of library compounds, ex339/em460 – biochemical, MLSMR library, data from DPM-DC assay, artefact control, profiling panel | 5.5% of 65,000 active | compound autofluorescence, ex339/em460 nm, NADH buffer; hits give high values; 1 = no-compound wells, NADH background | AID 709 | fluorescence fold increase at 10 µM;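 active = at 10 µM, mean starting fluorescence two-fold or more over control wells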;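 also: signal is the first read of a kinetic run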
NADH enzymes = inhibitors of enzymes used to reach an NAD/NADH endpoint; 0.02% of 65,000 active; coupled PK/LDH NADH assays, four targets; IC50, µM (highest dose often 10 µM), inactives show at the highest dose inhibition;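 active = single-dose screening hits from any of four coupled enzyme assays that gave an IC50 when retested across doses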;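 also: the DPM-DC format reads NADH fluorescence rather than 340 nm absorbance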
Spn MK inh = S. pneumoniae mevalonate kinase inhibition. purified MK, PK/LDH-coupled NADH absorbance 340 nm. inhibition, % at 10 µM. 0.48% of 65,000 active;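 active = ranked among the strongest by inhibition in the single 10 µM screen, a fixed top-ranked set picked for dose follow-up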
PMK inhibit = inhibitors of Streptococcus pneumoniae phosphomevalonate kinase; inhibition, % at 10 µM; purified PMK, PK/LDH-coupled NADH absorbance 340 nm; 0.49% of 65,000 active; AID 539;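 active = top-ranked compounds by inhibition in the single 10 µM screen, taking a fixed number of the strongest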;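 also: 0% = full reaction with DMSO carrier and 100% = background rate without enzyme reaction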
Numbers without * were called inactive; i = inactive; nt = no result given; + = active, no number.

SMILES	A340 absorber	DPM-DC inhibit	Fluor 339 460	NADH enzymes	Spn MK inh	PMK inhibit
CCOc1ccc(C(=O)NCCCN(CC)CC)cc1	1	i	1.1	3%	8	0
CC(Sc1nnc(N)s1)c1ccccc1Cl (stereo not drawn)	1	i	1.1	5%	9	5
CCN1CCN(C(c2ccc(F)cc2)c2nnnn2Cc2cccs2)CC1 (stereo not drawn)	1	i	1	3%	0	27*
C=CCn1c(N)c(C(=O)NCC2CCCO2)c2nc3ccccc3nc21 (stereo not drawn)	1	nt	3.8*	8%	9	7
Cc1cccc(N(CC(=O)NC2CCCCC2)C(=O)CCC(=O)Nc2cc(C)ccn2)c1	1	i	1.1	6%	12	6
CCCN(CCO)Cc1cccc(Cl)c1	1.1	i	1.1	14%	41*	0
COc1ccc(CNC(=O)C2CCN(S(=O)(=O)c3cccc4cccnc34)CC2)cc1	1	i	1.1	15%	2	27*
O=C(Nc1ccc(Cc2ccc(NC(=O)C3CC3)c(O)c2)cc1O)C1CC1	1	i	1.1	5%	7	7
Cc1ccc(-c2cc(C(=O)N3CCN(c4ncccn4)CC3)c3ccccc3n2)cc1	1.1	i	1.3	6%	0	17
CCOc1ccccc1C(=O)Nc1ccc2nc(N3CCN(c4ncccn4)CC3)cc(C)c2c1	1.1	nt	2.2*	7%	4	9
COc1ccc(CNc2nc3nc(C)cc(C)n3n2)cc1OC	1	i	1.1	1%	4	5
CCCc1n[nH]c2c1C(=O)C(C(=O)OC)C(C)(C)C2 (stereo not drawn)	1	i	1	5%	4	12
COc1ccc(CCNc2oc(-c3ccccc3OC)nc2C#N)cc1	1	nt	3*	6%	16	18
O=C(N1CCCC1)n1c(Cc2ccccc2)nc2ccccc21	1	i	1.1	1%	2	0
COc1ccc2[nH]c3ccccc3c2c1	0.97	i	1.4	4%	0	12
COc1ccc(-c2cc(C(F)F)n3ncc(C(=O)NCCCN4CCCC4=O)c3n2)cc1	1.1	nt	2.2*	11%	6	15
CCN1CCN(C(c2cccs2)C(C)NC(=O)C(C)C)CC1 (stereo not drawn)	1.1	i	1.1	0%	0	0
Cn1c(=O)[nH]c(=O)c2c1ncn2CCCc1ccccc1	0.98	i	1.1	4%	5	8
O=C(c1cccc(F)c1)N1CCN(Cc2ccco2)CC1	1.1	i	1.1	16%	44*	3
CCOC(=O)N1CCC(NC(=O)c2cc3c(-c4ccccc4F)nn(C)c3s2)CC1	1.1	i	2*	13%	11	8
CCCCC(c1nnnn1C1CCCC1)N1CCN(C2CCCC2)CC1 (stereo not drawn)	1	i	0.99	8%	0	24
O=C1c2ccccc2NC(c2ccc(F)cc2)N1Cc1ccco1 (stereo not drawn)	1.1	nt	3.8*	5%	5	4
Cc1nnc(NC(=O)C2CCCN(c3ncccn3)C2)s1 (stereo not drawn)	0.99	i	1.4	7%	9	13
CCN(CC)CCCN(Cc1cc2cc3c(cc2[nH]c1=O)OCCO3)C(=O)Nc1ccc(F)cc1	1.1	i	3.2*	11%	nt	6
C/C=C/Cn1c(N(C)Cc2ccccc2)nc2c1c(=O)[nH]c(=O)n2C	1.1	+	0.54	16%	0	11
O=C(CSc1n[nH]c(-c2ccc(S(=O)(=O)N3CCCCC3)cc2)n1)Nc1nccs1	1.1	i	2.6*	10%	5	7
CCS(=O)(=O)c1ccc(O)c(NC(=O)Nc2ccccc2)c1	1	i	1	20%	42*	18
Cc1c(S(=O)(=O)Nc2cccc(Cl)c2)c(=O)n(C)c(=O)n1C	1.1	i	0.99	18%	55*	0
CCOC(=O)C1CCN(Cc2cn[nH]c2-c2ccccc2)CC1	1	nt	3.8*	10%	7	12
O=C(CCCc1c[nH]c2ccccc12)N1CCN(c2ccc(N3CCOCC3)nn2)CC1	1	nt	2.1*	3%	5	1
